About 79,000 compounds went through this panel and 15% of them were active in at least one assay; those are over-represented in the sample as a whole. No stated cut-off is given here; in the data, active means growth inhibition above about 70%; inactive means the rest. Where a SMILES comes first, the peptide text is derived from it. Bridges are numbered along the chain shown (N, C = ends). Roman numbers before positions name the chains, in order. The star is where a group is joined. Cbz = O=C(OCc1ccccc1)*
Key:
[1] = NCI Yeast Anticancer Drug Screen. Data for the rad50 strain (AID 155);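 further: 0% = growth of vehicle-only cultures of the same strain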; conditions: S. cerevisiae rad50 strain growth inhibition; at 50.0 µM; active compounds read high
Method in brief: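 DNA repair mutant yeast, compound exposure, growth read-out; inhibition is taken relative to vehicle.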

[2] = NCI Yeast Anticancer Drug Screen. Data for the mec2-1 strain (AID 157); conditions: S. cerevisiae mec2-1 strain, at 50.0 µM, active compounds read high
Method in brief: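 Strain: mec2-1 (DNA repair/cell cycle alteration). Compound exposure, then growth measured; inhibition expressed relative to vehicle.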

[3] = NCI Yeast Anticancer Drug Screen. Data for the sgs1 mgt1 strain (AID 161);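 further: 0% = growth of cultures given vehicle only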; conditions: S. cerevisiae sgs1 mgt1 strain, at 50.0 µM, active compounds read high
Method in brief: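 Test agents were incubated with a DNA-repair-mutant yeast strain. Growth was then read and compared against vehicle-treated controls.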

[4] = NCI Yeast Anticancer Drug Screen. Data for the cln2 rad14 strain (AID 165);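 further: 0% = growth equal to vehicle treated cultures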; conditions: S. cerevisiae cln2 rad14 strain, at 50.0 µM, active compounds read high
Method in brief: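 Compounds are applied to the cln2 rad14 yeast strain, and growth is then compared with that of vehicle-treated cultures to give inhibition.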

[5] = NCI Yeast Anticancer Drug Screen. Data for the bub3 strain (AID 167); conditions: S. cerevisiae bub3 mutant strain, at 50.0 µM, active compounds read high
Method in brief: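 In this screen, a yeast mutant lacking normal mitotic checkpoint function is challenged with compound. Relative growth versus vehicle gives the inhibition value.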

[6] = NCI Yeast Anticancer Drug Screen. Data for the mlh1 rad18 strain (AID 175); conditions: S. cerevisiae mlh1 rad18 strain growth inhibition; at 50.0 µM; active compounds read high
Method in brief: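 Read-out is yeast growth inhibition, calculated against vehicle-only controls. The compound was applied to a strain engineered with DNA damage repair alterations.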

Measured: growth inhibition

CN1c2ccccc2C2CC(CC#N)CC(=O)C21 (centres undefined)
inactive: [1] 18.9% | [2] 13.7% | [3] -8.1% | [4] -12.2% | [5] -20.2% | [6] 20.2%

CN(/N=C\c1ccc2ccccc2c1)C1=NCCN1
inactive: [1] 5.65% | [2] 0.25% | [3] -14.8% | [4] -63% | [5] 4.1% | [6] -12.1%

CCOC(=O)Cc1nc2ncncc2[nH]c1=O
inactive: [1] 3.25% | [2] 12.2% | [3] -1.8% | [4] 15.3% | [5] 2.35% | [6] -7.85%

COc1cc(/C=C/C(=O)c2sc(NNC(C)=O)nc2C)ccc1O
inactive: [1] 15.6% | [2] 6.85% | [3] 19.3% | [4] 23.1% | [5] 18.8% | [6] 27.1%

Cc1cc(N=[N+]=[N-])c2cc3c(cc2n1)OCO3
inactive: [1] -32.2% | [2] -7.5% | [3] -0.4% | [4] -39% | [5] 5.65% | [6] 14%

COc1cc2cc(-c3ccccn3)nc(N)c2cc1OC
inactive: [1] 29.2% | [2] 9.35% | [3] 39.5% | [4] 2.55% | [5] -1.5% | [6] 9.95%

COCC12CC(CC1=O)C1C2ON2c3ccccc3C(=O)C12c1ccccc1 (centres undefined)
inactive: [1] 50.9% | [2] -8.25% | [3] 36.8% | [4] 37.8% | [5] 26.9% | [6] 18.6%

CC(C)CNCCCC(C)Nc1ccnc2cc(Cl)ccc12 (centres undefined)
inactive: [1] 11.3% | [2] -1.45% | [3] -2.25% | [4] -2.95% | [5] -15% | [6] -9.65%

O=C(O)c1cccn1-c1ccccc1
inactive: [1] -4.05% | [2] -24.6% | [3] -1.55% | [4] -21.1% | [5] -10.2% | [6] -15.6%

O=C(OCC1OC(OC(=O)N(c2ccccc2)c2ccccc2)C(OS(=O)(=O)c2ccc([N+](=O)[O-])cc2)C1OC(=O)c1ccccc1)c1ccccc1 (centres undefined)
inactive: [1] 34.1% | [2] -5.05% | [3] -5.05% | [4] -10% | [5] 0.1% | [6] 24%

O=C(CN1C(=O)CC(NC(=O)OCc2ccccc2)C1=O)NCC(=O)Oc1ccc([N+](=O)[O-])cc1 (centres undefined)
inactive: [1] 31.6% | [2] 20.9% | [3] 26.9% | [4] 7.7% | [5] 4% | [6] 22.1%

CCOCCOC(=O)c1ccc(C(N)=NC)cc1
inactive: [1] 12.6% | [2] -1.2% | [3] 5.2% | [4] -8.15% | [5] 6.05% | [6] 5.8%

S=c1ncnc2cc3[nH][nH]cc3cc12
inactive: [1] 1.95% | [2] 2.5% | [3] -5.35% | [4] -33.5% | [5] -7.95% | [6] -2.25%

COc1ccccc1NC(=O)CC(=O)n1nc(-c2ccccc2)c(N=Nc2ccccc2[N+](=O)[O-])c1-c1ccccc1
inactive: [1] -0.4% | [2] -15.5% | [3] 27.9% | [4] 0.5% | [5] 25.3% | [6] 15.5%

COc1ccc2cc1Oc1ccc(cc1)C[C@@H]1c3cc(c(OC)cc3CCN1C)Oc1c(OC)c(OC)cc3c1[C@@H](C2)N(C)CC3
inactive: [1] 33% | [2] -20.8% | [3] 18.6% | [4] -2.7% | [5] 21.9% | [6] 31.2%

Cc1ccccc1-c1ccccc1
inactive: [1] 14.8% | [2] 1.3% | [3] -17.7% | [4] -45.8% | [5] -5.8% | [6] 17.6%

CC(C)C(NC(=O)C(CSSCC(NC(=O)OCc1ccccc1)C(=O)NC(C(=O)O)C(C)C)NC(=O)OCc1ccccc1)C(=O)O (stereo not drawn) (I: Cbz-Cys-Val-OH / II: Cbz-Cys-Val-OH; disulfide I:1-II:1; configuration not given here)
inactive: [1] 1.4% | [2] 11.3% | [3] -3.75% | [4] -3.25% | [5] -1% | [6] 3.3%

CC(=O)Nc1nnc(C)o1
inactive: [1] -0.85% | [2] -3.5% | [3] -1.55% | [4] -40.6% | [5] 10.3% | [6] -2.05%

CC(NC(=O)C(N)CCC(=O)O)C(=O)NCP(=O)(O)O (centres undefined)
inactive: [1] -13.1% | [2] -49% | [3] 0.35% | [4] 26.4% | [5] 4.25% | [6] 8%

O=C(Cc1ccccc1)NCO
inactive: [1] 2.95% | [2] 6.35% | [3] -9.6% | [4] -52.4% | [5] -3.5% | [6] 4.6%

CCC(C#N)NC1CCN(Cc2ccccc2)CC1 (centres undefined)
inactive: [1] 1.3% | [2] -23.1% | [3] -2.05% | [4] 6.1% | [5] -7.75% | [6] 5.85%

CCCCCCCCCC(O)CO (centres undefined)
inactive: [1] -20.6% | [2] -20.7% | [3] -23.8% | [4] 6.4% | [5] -10.6% | [6] -5.95%

Brc1cccc(-c2nnc(-c3ccc4ccccc4c3)o2)c1
inactive: [1] -5.85% | [2] -29.5% | [3] 6% | [4] 11.4% | [5] -9% | [6] -2.25%

CCC(C)C1(C)OC1C(=O)OC (centres undefined)
inactive: [1] -2.7% | [2] -31.6% | [3] -42.4% | [4] 22.1% | [5] -41% | [6] 4.55%

Cc1ccc(S(=O)(=O)Nc2ccccc2)cc1
inactive: [1] 18% | [2] -27.9% | [3] 21% | [4] -20.2% | [5] 3.8% | [6] 37.3%

CCc1n[nH]c(=O)n1N1C(=O)C2CCCCC2C1=O (centres undefined)
inactive: [1] 16.1% | [2] -20.5% | [3] 35.1% | [4] 6.5% | [5] 3.2% | [6] -25.9%

CC1=C(C#[N+][O-])C(C)(C)CCC1
inactive: [1] 1.05% | [2] 5.1% | [3] -2.9% | [4] 10.1% | [5] -23.9% | [6] -16.2%

C1CCC(N=C2N(C3CCCCC3)C(=NC3CCCCC3)N2C2CCCCC2)CC1
inactive: [1] 4.7% | [2] -28.3% | [3] -7.2% | [4] -19.6% | [5] -20.6% | [6] -4.35%

NNC(=O)C1=NN(c2ccccc2)C(=O)C1
inactive: [1] 39.3% | [2] 12.8% | [3] 33.6% | [4] -12.9% | [5] 36.8% | [6] 42.1%

COc1ccc(C)c(CN(C)C)c1
inactive: [1] 7.85% | [2] -7.7% | [3] 8.35% | [4] 5.25% | [5] -1.2% | [6] 23.6%

CC(CN(C)C)C(=O)C(=Cc1ccccc1)C(=O)C(C)CN(C)C (centres undefined)
inactive: [1] 40.1% | [2] 13.1% | [3] 16.9% | [4] 22.5% | [5] -2.5% | [6] 20%

NC(=S)N/N=C1/CCCC/C1=N/O
inactive: [1] 46.1% | [2] 33.1% | [3] 36.2% | [4] -0.15% | [5] 25.2% | [6] -6.35%

CCc1c(-c2ccccc2)[nH]c(=S)c(C#N)c1C
inactive: [1] -8.7% | [2] -1.5% | [3] 26.6% | [4] 2.7% | [5] -1.1% | [6] -3.9%

CC1(C)C2CC[C@]3(C)C(C(=O)C=C4[C@@H]5C[C@@](C)(C(=O)O)CC[C@]5(C)CCC43C)[C@@]2(C)CC[C@@H]1OC1OC(C(=O)O)C(O)C(O)C1OC1OC(C(=O)O)C(O)C(O)C1O (some centres undefined) (tested in a mixture with another compound)
inactive: [1] 5.65% | [2] -2.45% | [3] 2.7% | [4] -12.2% | [5] -3.55% | [6] -0.35%

Cc1cccc(-c2nc(N)nc(N)n2)c1
inactive: [1] 11.8% | [2] -9.45% | [3] -1.05% | [4] 18.6% | [5] 7% | [6] 22.4%

CCOC(=O)NNC(=O)C1CSC(c2ccccc2)N1C(C)=O (centres undefined)
inactive: [1] -52.5% | [2] -13.4% | [3] -27.1% | [4] 10.5% | [5] 1.85% | [6] -22.3%

COC(=O)CC1(O)C(C=C(C)C)C(C(=O)OC)C(=O)C(C(=O)OC)C1C(=O)OC (centres undefined)
inactive: [1] -10.8% | [2] -7.15% | [3] -28.9% | [4] -3.5% | [5] -32.2% | [6] -1.25%

COc1c(O)cc2oc(-c3ccc(O)cc3)cc(=O)c2c1O
inactive: [1] 11% | [2] -5.7% | [3] 29.8% | [4] 10.8% | [5] 16.2% | [6] -0.05%

O=c1n(-c2ccccc2)c(=O)n2c(-c3ccccc3)c(-c3ccccc3)n12
inactive: [1] 38.5% | [2] -23.7% | [3] -36.5% | [4] -12.6% | [5] -23.6% | [6] -30.8%

From PubChem BioAssay (NCI)
